# Compound activity: PubChem BioAssay, National Center for Advancing Translational Sciences (NCATS)
# Shown are actives, neighbours in structure and some others; about 9.2% of the full set was active somewhere.
# SMN2 splice up: enhancers of SMN2 splice variant expression | Potency, µM (highest dose often 46.1 µM), for the others: at the highest dose activity change, positive = activation, usual class: activators | 2.8% of 210,000 active | AID 1458 | HEK293 SMN2-luciferase splicing reporter, luminescence, 30-36 h; note: % of control where 0% means no effect; nearly all actives have a fitted effect of over 55% in size
#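 HEK293 cells carry an SMN2 […]–luciferase reporter in which exon 7 inclusion puts luciferase in frame. Cells were plated 10-12 h before compound addition, then incubated 30-36 h at 37C. ONE-Glo luminescence was read; sodium butyrate at 4.5 mM final served as control.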
# ELG1 genotox: induces genotoxicity in HEK293T cells with luciferase-tagged ELG1. AID 504466. Potency, µM (doses to about 46 µM), for inactives: at the highest dose activity change, positive = activation, usual class: activators. HEK293T ELG1-luciferase reporter, luminescence, 16 h. 1.3% of 330,000 active; note: % of control where 0% means no effect; nearly all actives have a fitted effect of over 60% in size
#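 Quantitative HTS format in 1536-well plates. HEK293T ELG1-luciferase reporter cells receive test compound and are incubated 16 hr at 37 °C, 5% CO2; ONE-Glo added, 30 min room temperature, then luminescence read.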
# Rab9 promoter act: activators of Rab9 promoter; Huh7 Rab9 promoter-luciferase reporter, luminescence, 24 h; Potency, µM (highest dose often 9.22 µM), for the others: at the top dose activation, negative = inhibition, actives largely listed as activators; 2.8% of 320,000 active; AID 485297; note: % of control where 0% means no effect; nearly all actives have a fitted effect of over 60% in size
#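 Cells were plated at 1500 per well in reduced-serum medium with 10% FBS and left 2 h. Compound in DMSO was then added for 24 h at 37 °C. Reporter signal was read by luminescence after 10 min with luciferase detection reagent.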
# ELG1 repair inh: blocks ELG1-dependent DNA repair in HEK293T cells. HEK293T ELG1-luciferase reporter, luminescence, 16 h; DNA damage induced by 5-fluorouridine. Potency, µM (series often up to 46.1 µM), for the others: top-dose activity change, negative = inhibition, usual class: inhibitors. 2.3% of 330,000 active. AID 504467; note: % is set by controls: 0 for no effect and ±100 for the full control effect; nearly all actives have a fitted effect of over 55% in size
#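 Cells (2,000 per well) received 5-fluorouridine plus test compound or DMSO and were incubated 16 hr at 37 °C, 5% CO2. Luciferase activity was read by luminescence 30 min after ONE-Glo addition; signal suppression marked inhibition of damage-induced ELG1 function.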
# NPC1 promoter act: activators of NPC1 promoter. Huh7 NPC1 promoter luciferase reporter, 24 h. 2.4% of 320,000 active. Potency, µM (highest dose often 9.22 µM), for the others: top-dose activation, hits mostly activators; note: % of control where 0% means no effect; nearly all actives have a fitted effect of over 60% in size
#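 Luminescence from an NPC1 promoter-driven luciferase reporter in stably transfected Huh7 cells was measured after 24 h compound treatment at 37 °C, followed by 10 min ambient incubation with luciferase detection reagent.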
# FLuc modulator: counter-screen for miR-21 project: firefly luciferase inhibitors or activators; P08659; purified FLuc, Km substrates, luminescence inhibition; Potency, µM (titrated, usually from 57.5 µM), for inactives: top-dose activity change, negative = inhibition, actives largely listed as inhibitors; 6.9% of 360,000 active;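 note: plate controls were vehicle for no effect and reference inhibitor for full effect; nearly all actives have a fitted effect of over 55% in size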
# Target sequence (P08659 whole entry, looked up): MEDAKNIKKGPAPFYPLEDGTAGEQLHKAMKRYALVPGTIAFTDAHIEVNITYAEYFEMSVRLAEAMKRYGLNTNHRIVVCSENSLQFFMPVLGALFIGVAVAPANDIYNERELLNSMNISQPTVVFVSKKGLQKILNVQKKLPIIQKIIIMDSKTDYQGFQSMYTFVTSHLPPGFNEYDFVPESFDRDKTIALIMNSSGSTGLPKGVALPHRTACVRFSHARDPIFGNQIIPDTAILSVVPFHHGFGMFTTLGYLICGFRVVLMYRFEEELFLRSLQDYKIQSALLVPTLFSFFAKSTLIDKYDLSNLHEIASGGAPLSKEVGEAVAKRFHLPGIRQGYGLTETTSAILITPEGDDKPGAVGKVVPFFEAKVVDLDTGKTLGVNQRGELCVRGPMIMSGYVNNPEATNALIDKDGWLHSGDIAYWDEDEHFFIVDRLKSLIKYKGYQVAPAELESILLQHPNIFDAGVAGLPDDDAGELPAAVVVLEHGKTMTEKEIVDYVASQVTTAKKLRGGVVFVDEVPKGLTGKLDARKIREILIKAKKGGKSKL
#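 Biochemical qHTS of compounds, final roughly 60 µM downward over six points, against 10 nM purified firefly luciferase using Km concentrations of substrates (10 uM D-luciferin, 10 uM ATP) in Tris acetate pH 7.5 buffer; luminescence output.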
# * = called active by the depositor; ? = inconclusive; . = no result shown; [ ] = dose if it differs, or a comment. Calls come from the whole dose curve; as a rule, active = well fitted curve in the direction sought with a large enough effect; inconclusive = small, poorly fitted or top-dose-only effect, or another doubt; inactive = no such curve, though single readings can be large; an effect the other way counts as inactive or inconclusive. Potency is the fitted concentration of half-maximal effect.
SMILES,SMN2 splice up,ELG1 genotox,Rab9 promoter act,ELG1 repair inh,NPC1 promoter act,FLuc modulator
O=C(Nc1ccc2[nH]ccc2c1)c1ccc(F)cc1,.,?,0.5µM*,?,0.4µM*,1.5µM*
CCC1(C)Cc2c(sc(NC(=S)NC(=O)c3ccccc3)c2C#N)CO1 (centres undefined),2%,5%,28%,?,18%,6µM*
c1ccc2[nH]c(-c3ccnc4ccccc34)nc2c1,?,?,3.5µM*,?,?,24µM*
CSc1nnc(-c2ccco2)c(-c2ccco2)n1,?,3%,7%,-2%,0%,?
Cc1cc(C(=O)Nc2cccc(NC(=O)c3ccco3)c2)ccc1[N+](=O)[O-],.,-10%,0%,?,-3%,19µM*
CCN(C(=O)COc1ccc(N(C)S(=O)(=O)c2ccc(NC(C)=O)cc2)cc1)C1CCCCC1,.,0%,.,21µM*,.,.
O=C(Nc1ccc(Br)cn1)c1cccc(-c2cc3ccccc3oc2=O)c1,11µM*,?,4µM*,?,1.8µM*,12µM*
CC(=O)c1ccc(NC(=O)C(C)O/N=C(\N)c2ccccc2)cc1 (centres undefined),.,-3%,.,-1%,.,.
O=C(c1ccc(F)cc1)N1CCN(S(=O)(=O)c2ccc(Br)cc2)CC1,.,-7%,-1%,-16%,-5%,4%
CCOc1ccc2c(c1)sc(=NC(=O)C1CC1)n2C,11µM*,.,.,.,.,7.6µM*
O=C(NCCO)c1cccc(Cl)c1,-2%,.,0.0063µM*,?,?,4%
CCOC(=O)c1sc(NC(=O)Nc2ccc(F)cc2)nc1C,1.3µM*,?,1.3µM*,?,1.6µM*,1.5µM*
O=C(Nc1ccncc1)c1cc(-c2cccc(Br)c2)nc2ccccc12,.,-18%,-7%,?,3%,-27%
COc1cc(OC)cc(C(=O)OC(C)C(=O)NC2CCCc3ccccc32)c1 (centres undefined),.,-4%,-9%,-6%,2%,0%
COc1ccc(OCc2cc(C(=O)N(C)Cc3nccn3C)no2)c2ccccc12,.,-5%,0%,1%,-3%,6%
CC(=O)N1CCCN(Cc2cn(-c3ccc(C)cc3)nc2-c2ccc(F)cc2)CC1,.,0%,1%,-8%,-6%,?
COc1ccc(/C=C/C(=O)c2cc(Cl)cc(Cl)c2O)c(OC)c1,.,-1%,-3%,-6%,-4%,?
Nc1ccc(C(=O)Nc2ccco2)cc1,?,11%,21%,?,13%,-1%
COc1cccc(/C=N\NC(C)=O)c1OC/C=C/c1ccccc1,.,-8%,-1%,21µM*,-1%,-7%
NC(=O)c1cc(Cl)ccc1OCC(=O)NC1CC1,.,0%,.,?,.,.
CCOc1ccc(C(=O)NC(C)(C)CC)cc1,0%,9%,13%,?,1%,-3%
C/C(=N\OC(=O)c1ccc(Cl)cc1)c1sc(-c2ccccc2)nc1C,?,?,4µM*,?,4µM*,4%
Cn1c(/N=C/c2c(O)ccc3ccccc23)nc2ccccc21,-19%,16%,0%,?,-2%,?
CCC(NC(=O)Nc1cc(OC)ccc1OC)c1c(-n2cccc2)sc2c1CCN(CC)C2 (centres undefined),.,.,.,.,.,-9%
Cc1c(NS(=O)(=O)c2ccc(C(C)(C)C)cc2)c(=O)n(-c2ccccc2)n1C,7%,.,.,.,.,-9%
SMILES,SMN2 splice up,ELG1 genotox,Rab9 promoter act,ELG1 repair inh,NPC1 promoter act,FLuc modulator
O=C(/C=C/Nc1ccc(F)c(Cl)c1)c1ccco1,?,4.1µM*,0%,?,1%,5.4µM*
CCOc1ccc(Nc2ncnc3c2nc2n3CCCC2)cc1,.,.,.,.,.,15µM*
O=C(NCCCN1CCOCC1)C(=O)NCc1ccccc1Cl,?,0%,0%,-1%,-1%,-1%
O=C(COC(=O)c1cc([N+](=O)[O-])ccc1N1CCOCC1)Nc1cc(F)ccc1F,.,2%,1%,23µM*,-10%,1%
Cn1c(=O)c2c(nc(Br)n2CC(=O)C23CC4CC(CC(C4)C2)C3)n(C)c1=O,-17%,-2%,-2%,15µM*,13%,4%
O=C(NCc1ccco1)c1cccc(S(=O)(=O)N2CCCCC2)c1,4%,0%,-2%,-23%,-1%,0%
Cc1ccc(CN2CCSc3ccc(C(=O)Nc4ccc(Cl)cc4)cc32)cc1,11µM*,.,.,.,.,?
CCC(C)NC(=O)C1CCC(=O)N1CCc1ccccc1 (centres undefined),.,-3%,3%,5%,-4%,-2%
CC(=O)Nc1ccc(NC(=O)c2nc(S(=O)(=O)Cc3cccc(C)c3)ncc2Cl)cc1,.,3%,-41%,?,-46%,1%
O=C(O)c1cccc(NC2=Nc3cccc4cccc2c34)c1,.,7.3µM*,?,?,0.45µM*,0.48µM*
Cc1oc(-c2cccc(Cl)c2)nc1CN1CCCC(C(=O)N2CCN(c3ccc(F)cc3)CC2)C1 (centres undefined),-18%,.,.,.,.,?
c1ccc(-c2noc(C34CC5CC(CC(C5)C3)C4)n2)nc1,13µM*,15µM*,?,?,?,11µM*
Fc1ccc(C2=CC(c3ccc(F)cc3)n3c(nc4ccccc43)N2)cc1 (centres undefined),.,.,.,.,.,11µM*
O=C(NCc1ccccc1)c1ccc(OCC2CCCO2)cc1 (centres undefined),2%,0%,-2%,?,2%,?
c1ccn2cc(CSC3=NCCS3)nc2c1,?,?,?,?,?,19µM*
COC(=O)[C@@H]1C[C@]2(OC(=O)c3ccccc3)C=CC(=O)C[C@@H]2N1C(=O)OCc1ccccc1,-27%,-15%,-15%,15µM*,4%,-15%
COc1ccc(-c2cc(C(=O)N/N=C/c3cccnc3)c3cc(C)cc(C)c3n2)cc1,.,-5%,-2%,?,-7%,7.6µM*
CCc1ccc(/C=C(/C#N)c2nc(-c3ccc(C)cc3)cs2)cc1,7%,.,.,.,.,0%
COc1cc(OC)c(N(C)C(=O)c2c(C)oc3ncnc(N4CCCCC4)c23)cc1Cl,.,.,.,.,.,-8%
